Assay results taken from PubChem BioAssay (Tox21).
Records with an inconclusive call do not appear. Calls of active or inactive are those of the source. Unless noted, the call rests on the fitted dose curve.

Key:
[1] = Nuclear factor erythroid 2-related factor 2/antioxidant responsive element (Nrf2/ARE) small molecule agonists: qHTS cell viability counter screen in human keratinocytes (AID 1919968; active means well fitted curve in the direction sought with a large enough effect in the repeat runs; an effect the other way counts as inactive or inconclusive; further: nearly all actives have a fitted effect of over 55% in size)
Procedure, shortened: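 HaCaT ARE reporter line, 1,500 cells/well; 5 h settle, 37 C/5% CO2; cpd in DMSO pinned; 23 h exposure; CellTiter-Fluor, 1 h; fluorescence.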

[2] = Nuclear factor erythroid 2-related factor 2/antioxidant responsive element (Nrf2/ARE) small molecule agonists: luciferase reporter gene qHTS assay in human keratinocytes (AID 1919969); further: nearly all actives have a fitted effect of over 35% in size; further: potency means the concentration at half of the fitted maximal effect
[3] = molecular target: Gonadotropin-releasing hormone receptor (Homo sapiens) (UniProt P30968); assay: Human gonadotropin-releasing hormone receptor (GnRHR) small molecule agonists, calcium flux assay in GnRHR-HEK293 cells (AID 1920063); further: nearly all actives have a fitted effect of over 35% in size
Gonadotropin-releasing hormone receptor (Homo sapiens), sequence (P30968 whole entry, looked up): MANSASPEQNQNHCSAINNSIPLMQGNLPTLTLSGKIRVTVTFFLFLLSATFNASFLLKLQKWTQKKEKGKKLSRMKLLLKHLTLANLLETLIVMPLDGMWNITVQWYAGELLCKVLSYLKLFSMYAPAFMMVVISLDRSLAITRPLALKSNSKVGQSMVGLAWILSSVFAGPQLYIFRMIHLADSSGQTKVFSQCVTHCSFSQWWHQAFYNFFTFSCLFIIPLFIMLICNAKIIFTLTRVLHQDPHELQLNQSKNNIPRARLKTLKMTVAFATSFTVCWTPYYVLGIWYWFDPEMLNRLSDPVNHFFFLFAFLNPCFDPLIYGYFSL
Procedure, shortened: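 GnRHR-HEK293, 1500 cells/well, 18 h 37 C/5% CO2; Ca dye 1 h 37 C; cpd pinned (DMSO), agonist mode; kinetic FL 480/540, 3 min, 1 s reads; 15 conc, n=3.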

[4] = molecular target: KiSS-1 receptor (Homo sapiens) (UniProt Q969F8); assay: Human kisspeptin (KISS1R) small molecule agonists, calcium flux assay in KISS1R-HEK293 cells (AID 1920064; active means well fitted curve in the direction sought with a large enough effect in the repeat runs; an effect the other way counts as inactive or inconclusive)
KiSS-1 receptor (Homo sapiens), sequence (Q969F8 whole entry, looked up): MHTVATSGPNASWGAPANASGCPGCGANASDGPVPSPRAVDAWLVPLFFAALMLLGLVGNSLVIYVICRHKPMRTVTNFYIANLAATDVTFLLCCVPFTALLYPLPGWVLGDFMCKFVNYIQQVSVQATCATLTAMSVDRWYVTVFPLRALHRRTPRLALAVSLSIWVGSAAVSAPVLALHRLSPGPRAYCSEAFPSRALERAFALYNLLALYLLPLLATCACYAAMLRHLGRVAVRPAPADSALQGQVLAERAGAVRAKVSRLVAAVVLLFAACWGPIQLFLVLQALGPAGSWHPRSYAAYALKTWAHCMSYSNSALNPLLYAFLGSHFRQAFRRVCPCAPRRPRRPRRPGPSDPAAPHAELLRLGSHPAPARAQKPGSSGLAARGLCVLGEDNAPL
Procedure, shortened: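 Stable human KISS1R HEK293 line; 18 h plating, 37 C/5% CO2; calcium dye 1 h 37 C; compound pin transfer; kinetic fluorescence Ex/Em 480/540, 3 min.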

[5] = G protein-coupled receptor (GPCR) small molecule agonists, calcium flux assay: HEK293 wild type cell line counter screen (AID 1920065)
Procedure, shortened: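 Kinetic fluorescence at Ex/Em 480/540, recorded every second over 3 min, served as the read-out after compound addition. Each compound was tested at 15 concentrations in triplicate on cells pre-loaded with calcium dye for 1 h.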

[6] = p53 small molecule agonists, cell-based qHTS assay with human liver microsomes: qHTS cell viability counter screen (AID 1963579); further: nearly all actives have a fitted effect of over 45% in size
Procedure, shortened: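 Cytotoxicity counter screen: p53RE-bla, 4,000 cells/well; 5 h settle, 37 C/5% CO2; cpd + HLM 0.5 mg/mL + NADPH 0.5 mg/mL (final); 16 h, 37 C; CellTiter-Glo, 30 min RT, luminescence.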

[7] = p53 small molecule agonists, cell-based qHTS assay with rat liver microsomes: qHTS cell viability counter screen (AID 1963580); further: nearly all actives have a fitted effect of over 45% in size
Procedure, shortened: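 p53RE-bla HCT-116 cells were exposed 16 h at 37 C to compounds with rat liver microsomes (0.5 mg/mL) and NADPH (0.5 mg/mL). Viability was measured in the same wells as ATP content by CellTiter-Glo luminescence.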

[8] = p53 small molecule agonists, cell-based qHTS assay: qHTS cell viability counter screen (AID 1963581); further: nearly all actives have a fitted effect of over 45% in size; further: potency means the concentration at half of the fitted maximal effect
Procedure, shortened: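 HCT-116 p53RE-bla cells, 4,000/well, plated 5 h before compound pin transfer; 16 h at 37 C; bla substrate 2 h RT; then CellTiter-Glo, 30 min RT, luminescence.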

[9] = p53 small molecule agonists, cell-based qHTS assay (AID 1963582; active means well fitted activation curve with a large enough effect in the signal ratio in the repeat runs, not every such curve was filed as active; the % refers to the signal ratio)
Procedure, shortened: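 Reporter line: p53RE-bla. Pre-incubation 5 h, 37 C, 5% CO2; compound (DMSO, pin tool) 16 h, 37 C; B/G FRET substrate 2 h RT; fluorescence intensity read.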

[10] = cAMP Responsive Elements (CRE) small molecule agonists, cell-based qHTS assay (AID 1963590)
Procedure, shortened: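 HEK 293T CRE-bla, 2,000 cells/well, 18 h preincubation 37 C/5% CO2; cpds (DMSO) pinned, 3 h; LiveBLAzer B/G FRET substrate, 2 h RT.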

[11] = molecular target: Beta-2 adrenergic receptor (Homo sapiens) (UniProt P07550); assay: Adrenergic beta2 receptor (ADRB2) small molecule antagonists, cell-based qHTS assay (AID 1963592); further: series mostly up to about 92 µM; nearly all actives have a fitted effect of over 50% in size
Beta-2 adrenergic receptor (Homo sapiens), sequence (P07550 whole entry, looked up): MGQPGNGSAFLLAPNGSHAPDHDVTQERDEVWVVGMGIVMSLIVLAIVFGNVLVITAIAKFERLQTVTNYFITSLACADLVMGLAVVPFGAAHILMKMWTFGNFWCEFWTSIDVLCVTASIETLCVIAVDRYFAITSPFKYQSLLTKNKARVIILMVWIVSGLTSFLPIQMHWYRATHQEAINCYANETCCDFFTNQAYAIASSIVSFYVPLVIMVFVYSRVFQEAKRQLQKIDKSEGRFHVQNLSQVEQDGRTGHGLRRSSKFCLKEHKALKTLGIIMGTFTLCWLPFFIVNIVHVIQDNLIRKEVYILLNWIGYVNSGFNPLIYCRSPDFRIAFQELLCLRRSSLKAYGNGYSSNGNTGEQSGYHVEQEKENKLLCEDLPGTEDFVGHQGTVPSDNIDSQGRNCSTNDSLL
Procedure, shortened: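 Cells (CHO, stable ADRB2 overexpression) incubated 18-20hr at 37C; compounds added from DMSO; agonist mix (1nM isoproterenol, 100uM IBMX, 25uM Ro-20-1724) added; 0.5hr RT; d2-cAMP and anti-cAMP-cryptate added; 1hr RT; 665/615 nm read.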

[12] = molecular target: Beta-2 adrenergic receptor (Homo sapiens) (UniProt P07550); assay: Adrenergic beta2 receptor (ADRB2) small molecule agonists, cell-based qHTS assay (AID 1963593);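 further: CHO cells stably overexpressing human ADRB2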
Procedure, shortened: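 CHO cells stably over-expressing ADRB2 were plated overnight at 37C, then dosed with compounds plus a stimulation mix containing 100uM IBMX and 25uM Ro-20-1724 for 0.5hr at room temperature. cAMP was measured by HTRF competition, 1hr.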

[13] = molecular target: D(2) dopamine receptor (Homo sapiens) (UniProt P14416); assay: Dopamine D2 receptor (DRD2) small molecule agonists, cell-based qHTS assay (AID 1963594); further: nearly all actives have a fitted effect of over 35% in size
D(2) dopamine receptor (Homo sapiens), sequence (P14416 whole entry, looked up): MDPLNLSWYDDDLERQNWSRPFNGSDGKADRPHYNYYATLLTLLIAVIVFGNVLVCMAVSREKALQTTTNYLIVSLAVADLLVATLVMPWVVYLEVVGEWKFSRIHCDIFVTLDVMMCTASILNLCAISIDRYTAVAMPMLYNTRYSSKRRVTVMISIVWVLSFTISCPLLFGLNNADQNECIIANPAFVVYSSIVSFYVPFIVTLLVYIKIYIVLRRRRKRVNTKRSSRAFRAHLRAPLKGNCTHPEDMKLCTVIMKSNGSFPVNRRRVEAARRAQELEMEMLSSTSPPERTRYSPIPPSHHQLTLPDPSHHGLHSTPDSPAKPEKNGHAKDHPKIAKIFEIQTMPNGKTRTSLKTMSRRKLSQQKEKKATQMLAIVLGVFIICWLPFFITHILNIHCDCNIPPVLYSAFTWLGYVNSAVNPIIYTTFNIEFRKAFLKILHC
Procedure, shortened: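 HEK293 cells stably expressing human DRD2, pre-treated with PDE inhibitor Ro20-1724 (0.1 mM final) and compound 10 min at room temperature, then stimulated with NKH477 (200nM […]) for 30 min. cAMP read by HTRF (665/620 nm).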

[14] = molecular target: 5-hydroxytryptamine receptor 2A (Homo sapiens) (UniProt P28223); assay: 5-hydroxytryptamine receptor 2A (HTR2A) small molecule antagonists, cell-based qHTS assay (AID 1963586); further: nearly all actives have a fitted effect of over 45% in size
5-hydroxytryptamine receptor 2A (Homo sapiens), sequence (P28223 whole entry, looked up): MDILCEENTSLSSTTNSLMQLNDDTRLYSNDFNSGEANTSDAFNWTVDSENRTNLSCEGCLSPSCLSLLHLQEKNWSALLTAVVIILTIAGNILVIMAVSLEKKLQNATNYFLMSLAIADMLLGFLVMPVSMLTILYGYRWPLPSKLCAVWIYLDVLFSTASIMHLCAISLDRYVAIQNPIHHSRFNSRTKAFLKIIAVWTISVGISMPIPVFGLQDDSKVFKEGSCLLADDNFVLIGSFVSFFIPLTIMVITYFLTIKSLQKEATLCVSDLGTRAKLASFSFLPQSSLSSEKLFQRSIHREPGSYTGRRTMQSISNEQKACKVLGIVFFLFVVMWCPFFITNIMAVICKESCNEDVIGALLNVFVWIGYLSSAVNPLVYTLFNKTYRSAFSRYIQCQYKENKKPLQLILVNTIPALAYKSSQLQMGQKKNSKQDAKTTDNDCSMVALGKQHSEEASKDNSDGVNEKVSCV
Procedure, shortened: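 Antagonist-mode intracellular calcium assay: DOI (4 nM) added after 5 min compound pre-incubation at room temperature to dye-loaded HTR2A-CHO cells. Fluorescence followed for 3 min, sampled every second.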

[15] = molecular target: 5-hydroxytryptamine receptor 2A (Homo sapiens) (UniProt P28223); assay: 5-hydroxytryptamine receptor 2A (HTR2A) small molecule agonists, cell-based qHTS assay (AID 1963587); further: nearly all actives have a fitted effect of over 30% in size
Procedure, shortened: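 CHO cells stably expressing human HTR2A, plated 18 h, loaded with calcium dye 1 h at 37 C. Agonist mode: compounds added and intracellular calcium fluorescence recorded kinetically for 2 min at 1 sec intervals.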

[16] = molecular target: Muscarinic acetylcholine receptor M1 (Homo sapiens) (UniProt P11229); assay: Cholinergic receptor muscarinic 1 (CHRM1) small molecule antagonists, cell-based qHTS assay (AID 1963588); further: nearly all actives have a fitted effect of over 40% in size; further: potency means the concentration at half of the fitted maximal effect
Muscarinic acetylcholine receptor M1 (Homo sapiens), sequence (P11229 whole entry, looked up): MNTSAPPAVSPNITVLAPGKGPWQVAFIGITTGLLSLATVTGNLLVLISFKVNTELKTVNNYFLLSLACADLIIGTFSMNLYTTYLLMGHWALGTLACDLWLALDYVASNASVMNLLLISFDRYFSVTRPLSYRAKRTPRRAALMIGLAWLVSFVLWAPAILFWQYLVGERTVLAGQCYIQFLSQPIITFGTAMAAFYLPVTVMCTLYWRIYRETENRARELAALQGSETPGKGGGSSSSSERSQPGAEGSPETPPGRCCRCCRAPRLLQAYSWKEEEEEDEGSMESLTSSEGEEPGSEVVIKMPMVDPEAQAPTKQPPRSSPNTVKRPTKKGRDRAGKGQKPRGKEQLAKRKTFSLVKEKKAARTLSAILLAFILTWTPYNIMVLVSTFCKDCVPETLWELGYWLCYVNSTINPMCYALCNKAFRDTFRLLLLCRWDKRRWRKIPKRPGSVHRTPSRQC
Procedure, shortened: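 CHRM1-CHO calcium-flux assay, antagonist mode. Cells were seeded 18 h, dye-loaded 1 h at 37 C and given compound for 5 min at RT, then acetylcholine was added at 50nM. FDSS fluorescence was read 3 min; 15 concentrations, three runs.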

[17] = molecular target: Muscarinic acetylcholine receptor M1 (Homo sapiens) (UniProt P11229); assay: Cholinergic receptor muscarinic 1 (CHRM1) small molecule agonists, cell-based qHTS assay (AID 1963589); further: nearly all actives have a fitted effect of over 35% in size
Procedure, shortened: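 Human M1 in stable CHO line; 18 h plating, 1 h dye load 37 C; cpd added (agonist mode); Ca2+ fluorescence kinetic read, 1 s intervals; 15 conc, 3 runs.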

[18] = cAMP Responsive Elements (CRE) small molecule antagonists, cell-based qHTS assay (AID 1963591; active means well fitted inhibition curve with a large enough effect in the signal ratio in the repeat runs, not every such curve was filed as active; the % refers to the signal ratio; further: potency means the concentration at half of the fitted maximal effect)
Procedure, shortened: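 Beta-lactamase reporter read by FRET substrate (LiveBLAzer B/G) after 2 h at room temperature. CRE-bla HEK293T cells had received compound plus 0.25 uM (final) NKH477 for 3 h at 37 °C.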

[19] = molecular target: D(2) dopamine receptor (Homo sapiens) (UniProt P14416); assay: Dopamine D2 receptor (DRD2) small molecule antagonists, cell-based qHTS assay (AID 1963595; active means well fitted inhibition curve with a large enough effect in the signal ratio in the repeat runs, with a control signal flat; the % refers to the signal ratio)
Procedure, shortened: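 Stable D2 receptor HEK293 line, 24 h after seeding. Compound preincubated 10 min, then quinpirole (12 nM) with forskolin analogue NKH477 (200 nM), 30 min, room temperature. Detection by time-resolved FRET of cAMP.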

Measured: Potency

CCN(C(C)=O)c1cccc(-c2ccnc3c(C#N)cnn23)c1
not listed: [14] | [15] | [16] | [17] | [18] | [19]
inactive: all other assays above

CCSC(=O)N(CC)C1CCCCC1
not listed: [9] | [12]
inactive: all other assays above

CN(C1CCCCC1)C1CCCCC1
not listed: [9] | [12]
inactive: all other assays above

C=CCOC(=O)c1ccccc1N
active: [2] 6.15 µM
not listed: [9] | [12] | [18]
inactive: all other assays above

CNC(=O)Oc1cc(C)c(N(C)C)c(C)c1
not listed: [12] | [15] | [19]
inactive: all other assays above

Cc1ccc(C)c2ccccc12
not listed: [9] | [11] | [13] | [19]
inactive: all other assays above

CN1COCN(Cc2cnc(Cl)s2)/C1=N\[N+](=O)[O-]
not listed: [13] | [15] | [19]
inactive: all other assays above

O=C1OC(c2ccc(O)c(S(=O)(=O)O)c2)(c2ccc(O)c(S(=O)(=O)O)c2)c2c(Br)c(Br)c(Br)c(Br)c21
active: [2] 8.41 µM
not listed: [12] | [17]
inactive: all other assays above

O=C(O)c1c(Cl)ccc2cc(Cl)cnc12
not listed: [9] | [13]
inactive: all other assays above

CNC(=O)Oc1cc(C)c(SC)c(C)c1
not listed: [12] | [14]
inactive: all other assays above

CCOP(=S)(OCC)SCSc1ccc(Cl)cc1
not listed: [9] | [18]
inactive: all other assays above

ClCc1ccccc1Cl
not listed: [9]
inactive: all other assays above

Clc1cccc2ccccc12
not listed: [9] | [11] | [12] | [19]
inactive: all other assays above

NC(=O)C(Cl)(Cl)Cl
not listed: [9] | [16]
inactive: all other assays above

Clc1ccc(C(OCCN2CCCCC2)c2ccccc2)cc1 (stereo not drawn)
active: [16] 0.46 µM
not listed: [9] | [10] | [14] | [19]
inactive: all other assays above

COP(=O)(OC)O/C(C)=C/C(=O)N(C)C
not listed: [8]
inactive: all other assays above

Cc1nc(N(C)C)nc(OC(=O)N(C)C)c1C
not listed: [9] | [13] | [15]
inactive: all other assays above

CC(C)(C)N(NC(=O)c1ccc(Cl)cc1)C(=O)c1ccccc1
not listed: [9] | [10] | [11] | [16]
inactive: all other assays above

C[C@]12CC[C@H]3[C@@H](CCC4=CC(=O)CC[C@@]43C)[C@@H]1CC[C@@H]2O
not listed: [9] | [10] | [12] | [14] | [15] | [16] | [17] | [18]
inactive: all other assays above

Nc1ccc(Sc2ccc(N)cc2)cc1
active: [2] 68.6 µM
not listed: [9] | [10] | [12] | [13] | [15] | [17]
inactive: all other assays above

CN(C)CCN(C)C
not listed: [9] | [13] | [14]
inactive: all other assays above

Fc1ccc(C2(Cn3cncn3)OC2c2ccccc2Cl)cc1 (stereo not drawn)
not listed: [9] | [12] | [13] | [16] | [18]
inactive: all other assays above

Cc1ccc2cc3c(ccc4ccccc43)c3c2c1CC3
not listed: [9] | [14] | [15] | [16] | [17]
inactive: all other assays above

Clc1ccccc1
not listed: [9] | [11] | [15]
inactive: all other assays above

CC1(C)COP(Oc2ccccc2)OC1
not listed: [9] | [12] | [14] | [18]
inactive: all other assays above

[O-][Cl+3]([O-])([O-])O
not listed: [9] | [17]
inactive: all other assays above

CCNc1nc(Cl)nc(NC(C)(C)C)n1
not listed: [9] | [10] | [12]
inactive: all other assays above

ClCBr
not listed: [9] | [12] | [14] | [17] | [18]
inactive: all other assays above

CCCN(CCC)c1c([N+](=O)[O-])cc(S(C)(=O)=O)cc1[N+](=O)[O-]
active: [16] 10.6 µM
not listed: [9] | [10] | [12] | [18]
inactive: all other assays above

CCC1(CCC(C)C)C(=O)NC(=O)NC1=O
not listed: [9] | [12] | [14] | [15] | [16] | [17]
inactive: all other assays above

N#Cc1c2ccccc2cc2ccccc12
not listed: [9] | [10] | [12] | [18] | [19]
inactive: all other assays above

C=COC(C)=O
not listed: [9] | [12] | [15]
inactive: all other assays above

COP(=S)(OC)Oc1ccc([N+](=O)[O-])c(C)c1
active: [8] 0.363 µM
not listed: [9] | [13] | [15] | [16]
inactive: all other assays above

CCOP(=O)(N=C1SCCS1)OCC
not listed: [9] | [17]
inactive: all other assays above

CCOC(=O)CCl
not listed: [9] | [10] | [12] | [16] | [18]
inactive: all other assays above

CCCCOC(=O)c1ccccc1N
active: [18] 61.4 µM
not listed: [9] | [10] | [12]
inactive: all other assays above
